An excerpt weighted towards active compounds, which were near 2.8% of everything screened.
ATXN2 expr inh: Primary qHTS for Inhibitors of ATXN expression | HEK-293 ATXN2-luciferase reporter, luminescence, 24 h | Potency, µM (titrated, usually from 57 µM), without a hit: top-dose activity change, negative = inhibition, actives largely listed as inhibitors | 360,000 tested, 0.72% active; also: potency is read from the fitted curve at half-maximal effect; % is scaled to controls: 0 for no effect and ±100 for the full control effect; nearly all actives have a fitted effect of over 55% in size
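qHTS (up to 57 uM final) was run with 24 h compound exposure of reporter cells at 37 °C. Each well was multiplexed: SteadyGlo luminescence measured ATXN2-luciferase expression after a fluorogenic Gly-Phe-AFC viability readout (25 uM final).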
TGFb inhibitor: qHTS for Inhibitors of TGF-b | HepG2 CAGA-GFP TGF-b/SMAD3 reporter, GFP fluorescence, 18 h; TGF-beta stimulated, 500 pg/mL final | Potency, µM (doses to about 46.1 µM), for the others: top-dose activity, negative = inhibition, actives largely listed as inhibitors | 410,000 tested, 1.2% active; also: potency is read from the fitted curve at half-maximal effect; % is scaled to controls: 0 for no effect and ±100 for the full control effect; nearly all actives have a fitted effect of over 65% in size
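Read-out: total well GFP (ex488/em500-530) summed from mean per-cell fluorescence. Cells: HEPG2 CAGA-GFP, 1% FBS DMEM, 18 h at 37 degrees C with 500 pg/mL final TGF-beta. Unstimulated wells served as the full-inhibition control; stimulated DMSO wells = 0%.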
HepG2 viability: qHTS for Inhibitors of TGF-b: Cytotox Counterscreen; HepG2 CAGA-GFP viability, ATP luminescence, 18 h; Potency, µM (series often up to 46.1 µM), without a hit: at the top dose activity change, negative = cytotoxicity, hits mostly cytotoxic; 410,000 tested, 0.76% active; also: potency is read from the fitted curve at half-maximal effect
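HepG2 CAGA-GFP cells (1000/well, DMEM with 1% FBS) received compound, then TGF-beta at 500 pg/mL final, and were incubated 18 hours at 37 degrees C. Viability was read by CellTiter-Glo luminescence. Media-only wells were set as complete cell-killing and DMSO as no toxicity.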
HTT cytoprotect: qHTS Multiplex Assay to Identify Dual Action Probes in a Cell Model of Huntington: Cytoprotection (ATP) | PC12 HTT-Q103 induced, cytoprotection, ATP luminescence, 40 h | Potency, µM (doses to about 56.4 µM), inactives show cytoprotection (ATP increase), actives largely listed as activators | 230,000 tested, 0.14% active; also: potency is read from the fitted curve at half-maximal effect; % of control where 0% means no effect; nearly all actives have a fitted effect of over 45% in size
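Readout: ATPlite luminescence (ATP level). Model: stable PC12, inducible Htt exon1 Q103-GFP. Inducer: tebufenozide, 100 nM final. Compounds: dose series. No G418 in medium.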
HttQ103 aggreg: qHTS Multiplex Assay to Identify Dual Action Probes in a Cell Model of Huntington: Aggregate Formation (GFP); PC12 HttQ103-GFP aggregates, Acumen cytometry, 40 h; Potency, µM (highest dose often 46.1 µM), inactives show top-dose activity change, negative = inhibition, usual class: inhibitors; 220,000 tested, 1.1% active; AID 1688, 2009; also: potency is read from the fitted curve at half-maximal effect; % is scaled to controls: 0 for no effect and ±100 for the full control effect; nearly all actives have a fitted effect of over 60% in size
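Huntingtin Q103 exon 1–GFP aggregates in induced PC12 cells (100 nM tebufenozide) were quantified by cytometry from lysates, with compounds dosed in titration.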
S2 tox: Viability Counterscreen for Primary qHTS for Inhibitors of ATXN expression. S2 cells (HEK-293 line with an ATXN2-luciferase reporter) viability, CellTiter-Fluor protease fluorescence, 24 h. AID 651635, 2014. 400,000 tested, 0.49% active. Potency, µM (titrated, usually from 56.7 µM), usual class: cytotoxic; also: potency is read from the fitted curve at half-maximal effect; nearly all actives have a fitted effect of over 40% in size
SKNSH spheroid: qHTS of pediatric cancer cell lines to identify multiple opportunities for drug repurposing: Orthogonal 3D viability screen for SK-N-SH cells | shares compounds with ATXN2 expr inh | SK-N-SH 3D spheroid viability, PI/Hoechst imaging, 72 h | Potency, µM (doses to about 30.7 µM), actives largely listed as inhibitors | 65 tested, 70% active | AID 1347135, 2019
SJGBM2 3D viab: qHTS of pediatric cancer cell lines to identify multiple opportunities for drug repurposing: Orthogonal 3D viability screen for SJ-GBM2 cells | 65 tested, 80% active | SJ-GBM2 3D spheroid viability, PI/Hoechst imaging, 72 h | AID 1347136, 2019 | Potency, µM (top dose mostly 30.7 µM), hits mostly inhibitors | shares compounds with ATXN2 expr inh
Daoy 3D tox: qHTS of pediatric cancer cell lines to identify multiple opportunities for drug repurposing: Orthogonal 3D viability screen for Daoy cells. shares compounds with ATXN2 expr inh. Daoy 3D spheroid viability, PI/Hoechst imaging, 72 h. Potency, µM (highest dose often 30.7 µM), most hits filed as inhibitors. 65 tested, 50% active. AID 1347137, 2019
TC32 3D caspase: qHTS of pediatric cancer cell lines to identify multiple opportunities for drug repurposing: Orthogonal 3D caspase screen for TC32 cells; shares compounds with ATXN2 expr inh; TC32 3D spheroids, caspase-3/7 fluorescence imaging, 24 h; Potency, µM (doses to about 30.7 µM), hits mostly inhibitors; 65 tested, 30% active
TC32 3D tox: qHTS of pediatric cancer cell lines to identify multiple opportunities for drug repurposing: Orthogonal 3D viability screen for TC32 cells. TC32 3D spheroid viability, PI/Hoechst imaging, 72 h. Potency, µM (highest dose often 30.7 µM), hits mostly inhibitors. 65 tested, 60% active. AID 1347139, 2019. shares compounds with ATXN2 expr inh
MG63 spheroid: qHTS of pediatric cancer cell lines to identify multiple opportunities for drug repurposing: Orthogonal 3D viability screen for MG 63 (6-TG R) cells. shares compounds with ATXN2 expr inh. MG-63 (6-TG R) 3D spheroid viability, PI/Hoechst imaging, 72 h. Potency, µM (doses to about 30.7 µM), actives largely listed as inhibitors. 65 tested, 50% active. AID 1347140, 2019
RD 3D tox: qHTS of pediatric cancer cell lines to identify multiple opportunities for drug repurposing: Orthogonal 3D viability screen for RD cells; shares compounds with ATXN2 expr inh; RD rhabdomyosarcoma 3D spheroid viability, PI/Hoechst imaging, 72 h; Potency, µM (doses to about 30.7 µM), actives largely listed as inhibitors; 65 tested, 50% active; AID 1347141, 2019
An asterisk follows results filed as active; i = inactive; ? = inconclusive; / = no result shown; [ ] = remark or other dose. Calls follow the shape of the dose curve; as a rule, active = well fitted curve in the direction sought with a large enough effect; inconclusive = small, poorly fitted or top-dose-only effect, or another doubt; inactive = no such curve, though single readings can be large; an effect the other way counts as inactive or inconclusive.

SMILES	ATXN2 expr inh	TGFb inhibitor	HepG2 viability	HTT cytoprotect	HttQ103 aggreg	S2 tox	SKNSH spheroid	SJGBM2 3D viab	Daoy 3D tox	TC32 3D caspase	TC32 3D tox	MG63 spheroid	RD 3D tox
COc1ccc(CCNC(=O)NCCc2c[nH]c3ccccc23)cc1OC	-18.5%	3.5%	-14.5%	/	/	i	/	/	/	/	/	/	/
CC(=O)O[C@@]12CO[C@H]1C[C@H](O)[C@@]1(C)C(=O)[C@H](O)C3=C(C)[C@@H](OC(=O)C(O)[C@@H](NC(=O)OC(C)(C)C)c4ccccc4)C[C@@](O)([C@@H](OC(=O)c4ccccc4)[C@@H]21)C3(C)C (stereo partly specified)	?	/	/	/	/	/	0.0256µM*	0.0046µM*	2.56µM*	i	?	8.1µM*	?
COCCN=C1NN=C(c2cc(C)n(CC3CCCO3)c2C)CS1 (stereo unspecified)	16.1%	16.1%	2.3%	-10.6%	9.6%	i	/	/	/	/	/	/	/
O=c1[nH]c(=O)n(C2CC(O)C(CO)O2)cc1Br (stereo unspecified)	15.5%	-13.2%	-9.1%	/	/	i	/	/	/	/	/	/	/
Cn1c(=O)oc2cc(S(=O)(=O)N3CCN(c4ccccc4F)CC3)ccc21	-0.2%	-0.7%	3.6%	/	/	i	/	/	/	/	/	/	/
CC(=O)O[C@H]1C(=O)[C@@]2(C)[C@H]([C@H](OC(=O)c3ccccc3)[C@]3(O)C[C@H](OC(=O)[C@H](O)[C@@H](NC(=O)c4ccccc4)c4ccccc4)C(C)=C1C3(C)C)[C@]1(OC(C)=O)CO[C@@H]1C[C@@H]2O	-24.2%	-19.7%	-39.5%	-62.1%	0.8%	?	0.144µM*	0.0102µM*	0.144µM*	?	0.0144µM*	?	0.0574µM*
Cc1ccc(-c2ncn(-c3ccc(Nc4nccc(-c5cccc(N6CCOCC6)c5)n4)cc3)n2)cn1	4.85µM*	/	/	/	/	/	0.909µM*	1.62µM*	/	i	i	i	?
COC(=O)N/N=C/c1ccc([N+](=O)[O-])o1	-24.8%	-25.0%	-22.5%	23.5%[10 µM]	0.4%	i	/	/	/	/	/	/	/
CC[C@@H]1C=C(C)C[C@H](C)C[C@H](OC)[C@H]2O[C@@](O)(C(=O)C(=O)N3CCCC[C@@H]3C(=O)O[C@H](C(C)=C[C@@H]3CC[C@H](Cl)[C@H](OC)C3)[C@H](C)[C@@H](O)CC1=O)[C@H](C)C[C@H]2OC	?	/	/	/	/	/	16.2µM*	2.28µM*	1.44µM*	i	20.4µM*	3.62µM*	?
Cn1cc(CNCC2CCN(c3ncc(C(=O)NO)cn3)CC2)c2ccccc21	60.6%	/	/	/	/	/	0.0204µM*	0.0256µM*	0.181µM*	?	0.0644µM*	0.722µM*	0.323µM*

Bioassay records (PubChem)
